Compound activity as filed in PubChem BioAssay.
Giardia killer = Small Molecules that selectively kill Giardia lamblia: qHTS; Giardia lamblia trophozoite viability; activity change, % at 7.66 µM, hits read low; hit rate 0.15% among 340,000; AID 540267, 2011; in the data active = activity change below about -80%; inconclusive = between about -30% and that limit;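 also: parasites exposed to compound for two days anaerobically before the ATP read; % is scaled to controls: 0 for no effect and ±100 for the full control effect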
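Each well holds 100 Giardia trophozoites and compound. After two days (48 hrs) at 37 deg C in anaerobic conditions, ATP is quantified by luminescence.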
SW480 rerep = A quantitative high throughput screen for small molecules that induce DNA re-replication in SW480 colon adenocarcinoma cells; SW480 DNA re-replication, Hoechst DNA content imaging, 48 h; Potency, µM (series often up to 46.1 µM), without a hit: top-dose re-replication activation, most hits filed as activators; hit rate 1.8% among 340,000; AID 624297, 2012; also: potency is read from the fitted curve at half-maximal effect; % of control where 0% means no effect; nearly all actives have a fitted effect of over 55% in size
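250 cells/well; 23 nL cpd via pin tool; 48 hr, 37 C, 5% CO2; Hoechst 40 min; imager read of total nuclear intensity, ex 405/em 500-530 nm.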
RORg inh = qHTS for inhibitors of ROR gamma transcriptional activity; Nuclear receptor ROR-gamma (Mus musculus), P51450; Drosophila S2 Gal4-RORgamma UAS-luciferase reporter, 20 h; Potency, µM (doses to about 53.6 µM), for the others: at the top dose activity change, negative = inhibition, usual class: inhibitors; hit rate 5.4% among 310,000; also: potency is read from the fitted curve at half-maximal effect; % is scaled to controls: 0 for no effect and ±100 for the full control effect; nearly all actives have a fitted effect of over 60% in size
Target sequence (P51450 whole entry, looked up, the tested form may be a part): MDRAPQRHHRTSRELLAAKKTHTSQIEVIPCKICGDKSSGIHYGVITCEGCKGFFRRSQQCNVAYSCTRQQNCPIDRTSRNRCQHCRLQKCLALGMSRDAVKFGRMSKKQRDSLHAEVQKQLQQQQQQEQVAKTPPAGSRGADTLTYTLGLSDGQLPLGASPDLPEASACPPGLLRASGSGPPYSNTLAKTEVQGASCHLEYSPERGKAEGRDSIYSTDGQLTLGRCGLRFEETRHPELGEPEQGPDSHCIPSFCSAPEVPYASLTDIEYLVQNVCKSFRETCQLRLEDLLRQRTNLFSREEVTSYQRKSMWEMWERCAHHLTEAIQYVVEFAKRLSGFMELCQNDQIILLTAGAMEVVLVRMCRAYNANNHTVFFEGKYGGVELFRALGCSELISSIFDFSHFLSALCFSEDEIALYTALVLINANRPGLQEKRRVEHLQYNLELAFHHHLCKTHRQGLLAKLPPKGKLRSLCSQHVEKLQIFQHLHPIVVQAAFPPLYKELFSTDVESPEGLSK
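Schneider cells (Drosophila), stable Gal4 DBD–ROR gamma + UAS-luc; 1 hr cmpd preincubation; Cu2+ induction 700 uM final; 20 hr ambient; luminescence.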
Gal4-VP16 FLuc = VP16 counterscreen qHTS for inhibitors of ROR gamma transcriptional activity; Drosophila S2 Gal4-VP16 UAS-luciferase, luminescence, 20 h; Potency, µM (doses to about 53.6 µM), inactives show top-dose activity, negative = inhibition, most hits filed as inhibitors; hit rate 3.5% among 310,000;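 also: Gal4-VP16 expression switched on by copper sulfate through the metallothionein promoter; potency is read from the fitted curve at half-maximal effect; % is scaled to controls: 0 for no effect and ±100 for the full control effect; nearly all actives have a fitted effect of over 50% in size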
MCF10A rereplic = A quantitative high throughput screen for small molecules that induce DNA re-replication in MCF 10a normal breast cells; MCF 10A DNA re-replication, Hoechst nuclear intensity, 48 h; Potency, µM (series often up to 46.1 µM), inactives show top-dose activity, positive = re-replication, usual class: activators; hit rate 2.9% among 350,000; also: potency is read from the fitted curve at half-maximal effect; % of control where 0% means no effect; nearly all actives have a fitted effect of over 50% in size
Chronic BCR inh = qHTS Assay to Find Inhibitors of Chronic Active B-Cell Receptor Signaling; AID 493014, 2011; Potency, µM (series often up to 46.1 µM), for inactives: top-dose activity change, negative = inhibition, hits mostly inhibitors; hit rate 0.05% among 340,000; ABC-DLBCL IkBa-CBG/CBR reporter, luminescence ratio, 4 h; active = well fitted inhibition curve with a large enough effect in the signal ratio, with a control signal flat, not every such curve was filed as active; inconclusive = small, poorly fitted or top-dose-only effect, or effect the other way, or a change in a side signal; the % refers to the signal ratio;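 also: potency is read from the fitted curve at half-maximal effect; plate controls were basal doxycycline-induced cells for no effect and cells given 10 µM MG132 for full effect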
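Compounds up to 46 uM were incubated four hours with TMD8 cells whose green CBG68 luciferase is fused to IkappaBalpha; red CBR luminescence normalised the signal, and concentration-effect curves were fitted to fusion, red and ratio data.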
Starred values were filed as active, the others as inactive; ? = inconclusive; / = no result given; [ ] = dose if it differs, or a comment. An excerpt weighted towards active compounds, which were near 8.3% of everything screened. Unless noted, calls follow the shape of the dose curve; as a rule, active = well fitted curve in the direction sought with a large enough effect; inconclusive = small, poorly fitted or top-dose-only effect, or another doubt; inactive = no such curve, though single readings can be large; an effect the other way counts as inactive or inconclusive.

SMILES	Giardia killer	SW480 rerep	RORg inh	Gal4-VP16 FLuc	MCF10A rereplic	Chronic BCR inh
N=C1/C(=C\c2coc3ccccc3c2=O)C(=O)N=C2SC=CN12	-4.6	-7.6%	1.1%	-8.4%	?	?
COc1ccc(S(=O)(=O)Nc2cc(SCC(=O)O)c(O)c3ccccc23)cc1	-8.5	?	?	-20.7%	-10.9%	-24.5%
C/C(=N\NC1=NCCN1)c1ccc(Cl)cc1	24.1	?	1.7%	-1.1%	?	1.4%
COc1ccc(-c2cc(C(F)F)n3ncc(C(=O)N4CCc5ccccc5C4)c3n2)cc1	-3.3	14.6µM*	-4.6%	12.4%	?	-25.8%
Cc1cc(C(=O)CSc2nnnn2-c2ccc(O)cc2)c(C)n1Cc1ccc2c(c1)OCO2	2.1	-3.5%	8.5%	?	?	?
COCCn1c(C23CC4CC(CC(C4)C2)C3)n[nH]c1=S	9.1	-6.6%	3.98µM*	1.12µM*	-5.9%	?
Oc1ccc(C2=NNC(=NCc3ccc4c(c3)OCO4)SC2)c(O)c1	-4.6	14.6µM*	1.58µM*	?	11.6µM*	?
O=C(NCCc1c[nH]c2ccccc12)C1CCC(Cn2c(=S)[nH]c3ccccc3c2=O)CC1 (stereo not drawn)	9.6	8.9%	7.08µM*	12.6µM*	?	9.6%
Nc1nc(-c2cccc(NS(=O)(=O)c3ccccc3)c2)cs1	25.8	-4.7%	?	17.8µM*	10.4%	-0.7%
Cc1ccc(C(=O)CC(=O)c2cc(Cl)ccc2O)cc1	-16.8	?	?	10µM*	?	?
CN1CCc2c(sc3nc(SCC(=O)N4CCOCC4)n(-c4ccc(Cl)cc4)c(=O)c23)C1	8.5	8.2µM*	-16.8%	?	4.8%	0.0%
O=C(Nc1ncc(Cc2cccc(Cl)c2)s1)c1ccc([N+](=O)[O-])cc1	-1.9	-2.6%	5.01µM*	2.82µM*	12.1%	-16.2%
Cc1ccc(-n2nnnc2SCC(=O)Nc2ccc3c(c2)OCCO3)cc1C	-5.1	-7.6%	?	-28.0%	?	?
C=CCC1(CC=C)CCCN1C(=O)c1cc(COc2ccccc2SC)on1	24.2	11.0%	6.2%	-20.1%	?	4.9%
COc1ccc(NC(=O)CCSc2nnnn2C)cc1	9.4	-4.7%	-5.3%	-22.9%	2.1%	7.6%
Cc1cc(Cl)ccc1NC(=S)Nc1cccnc1	15.3	4.3%	12.6µM*	?	-182.3%[0.0737 µM]	-0.6%
CC(C)(C)c1ccc(O)c(/C=N\O)c1	-1.6	2.4%	11.2µM*	?	17.8%	1.9%
CN1CCC(Oc2ccc(Sc3ccccc3)cc2)CC1	-5.6	10.8%	-0.7%	-12.5%	31.3%	?
CCOC(=O)N1CCc2c(sc(NCc3cc(OC)c(OC)cc3OC)c2C(=O)Nc2ccc(OCC)cc2)C1	/	/	/	/	/	8.2%
CCn1cc(Cl)c(C(=O)N2N=C(c3ccc4ccccc4c3)CC2c2ccccc2O)n1 (stereo not drawn)	-3.0	?	?	15.8µM*	29.0%	?
Nc1ccc(O)c(-c2nc3ccccc3s2)c1	-13.6	2.5%	?	-17.2%	?	0.0%
O=C(Cc1ccc(F)cc1)Nc1ccc(Cl)cn1	-11.9	1.9%	23.6%	8.6%	-2.0%	-0.5%
CCOc1cccc(-c2c(C(=O)N/N=C/c3sccc3C)nnn2-c2nonc2N)c1	0.1	21.1%	5.62µM*	4.47µM*	?	?
OCc1ccccc1O[C@H]1OC(CO)C(O)C(O)C1O (stereo partly drawn)	/	/	1.9%	3.5%	/	/
O=C(COc1c(Br)cc(Br)c2cccnc12)N1CCc2ccccc2C1	14.3	0.4%	5.62µM*	7.94µM*	?	15.6%
SMILES	Giardia killer	SW480 rerep	RORg inh	Gal4-VP16 FLuc	MCF10A rereplic	Chronic BCR inh
Cc1cccc(Nc2ncnc(N)c2[N+](=O)[O-])n1	-9.2	0.4%	-13.0%	0.4%	0.0%	-1.9%
CCCn1c(C)nc2c(N(CCN(C)C)Cc3ccccc3)nc(C)nc21	/	/	-17.9%	9.8%	/	/
O=C(COc1cccc2ccccc12)Nc1nc2ccccc2[nH]1	8.8	0.9%	10µM*	11.2µM*	-1.5%	?
CCN1CCc2c(sc(NC(=O)c3ccc(S(=O)(=O)N4CCOCC4)cc3)c2C(N)=O)C1	1.7	-25.3%	4.6%	-1.1%	0.1%	8.3%
CCOc1cccc(-c2c(C(=O)N/N=C/c3ccsc3)nnn2-c2nonc2N)c1	-12.4	-4.8%	11.2µM*	25.1µM*	3.7%	?
CCOc1cc(/C=C/c2cc(C(=O)O)c3ccccc3n2)ccc1OC	?	-5.2%	12.6µM*	?	-0.1%	-2.4%
CCN(CC)CCCNC(=O)CCC(=O)NNc1nc2ccccc2c2nc(C)nn12	-16.0	-3.3%	17.8µM*	?	-2.8%	?
O=C(NC(=S)Nc1cc([N+](=O)[O-])ccc1O)c1ccc2c(c1)OCO2	?	?	3.98µM*	2.82µM*	13µM*	?
S=C(NCc1ccco1)Nc1ccc(Cl)cc1Cl	-22.5	-10.6%	11.2µM*	?	14.7%	0.1%
COc1cccc(-c2cc(=O)c3cc(NC(=O)c4ccc(N(C)C)cc4)ccc3[nH]2)c1	10.0	0.581µM*	-14.3%	?	0.411µM*	?
CC(C)C(=O)Nc1ncc(Cc2cccc(Cl)c2)s1	13.1	4.3%	11.2µM*	?	6.2%	-15.3%
O=C(COc1c(Br)cc(Br)c2cccnc12)N1CCCCC1	28.1	-9.3%	10µM*	?	2.5%	2.4%
Cc1cc(NC2CCCCC2)nc(NCc2ccccc2)n1	-6.6	14.6µM*	?	?	?	-5.5%
COc1ccc(-n2nnnc2SCC(=O)Nc2cc(OC)c([N+](=O)[O-])cc2C)cc1	-16.4	1.8%	6.31µM*	10µM*	4.61µM*	-1.6%
CS(=O)(=O)c1ccc(-c2sc3cc4c(cc3c2C(=O)NN2CCOCC2)OCO4)cc1	11.0	-2.4%	/	/	4.1%	1.1%
Cc1cccc(NC(=O)C(=O)NCc2ccc3c(c2)OCO3)c1C	-11.5	-4.2%	-23.2%	-18.5%	4.1%	3.5%
COc1ccc(OC)c(S(=O)(=O)N2CCN(c3ccccc3)CC2)c1	-17.5	-0.7%	1.6%	3.7%	?	-3.9%
O=C(NC(=S)Nc1ccc(Br)cn1)c1cccnc1	-1.6	0.2%	34.1%	3.8%	-3.1%	?
C[C@H](NC(=O)c1nc[nH]c1C(=O)N[C@@H](CCCCNC(=O)OC(C)(C)C)C(=O)OC(C)(C)C)C(=O)OC(C)(C)C	41.1	-3.7%	?	12.6µM*	6.5%	-8.3%
